HP1b binding inh = inhibitors of HP1-beta chromodomain binding to methylated histone tails. Potency, µM (doses to about 114 µM), for the others: at the highest dose activity change, negative = inhibition, hits mostly inhibitors. 390,000 compounds, 0.56% hits. AlphaScreen HP1-beta / biotin-H3K9me3 peptide binding; further: nearly all actives have a fitted effect of over 70% in size
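AlphaScreen: HP1-beta (50 nM) preformed 30 min with biotin-H3(1-18)K9me3 peptide (50 nM) in PBS pH 7.4, 0.01% Tween-20. Compound added for 30 min at RT, then streptavidin donor/nickel chelate acceptor beads (10 ug/mL) for 30 min.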
12-LOX inh = inhibitors of human 12S-lipoxygenase ALOX12 | P18054 | purified 12hLO, xylenol orange hydroperoxide absorbance | Potency, µM (doses to about 108 µM), for inactives: at the highest dose activity change, negative = inhibition, most hits filed as inhibitors | 580,000 compounds, 1.1% hits | AID 1671190; further: on the % scale 0 is the no-effect control and ±100 the full control effect
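Hydroperoxide product was detected by ferrous iron/xylenol orange as the 573 to 405 nm absorbance ratio. Arachidonic acid at 40 uM (final) was turned over for 30 min at room temperature by 150 nM human 12hLO, pH 7.0 Hepes buffer, after 15 min compound preincubation.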
G9a block = G9a (human) methyltransferase inhibition | Q96KQ7 | G9a H3K9 monomethylation, AlphaScreen, 2 h | Potency, µM (series often up to 102 µM), without a hit: top-dose activity, negative = inhibition, usual class: inhibitors | 350,000 compounds, 8.8% hits | AID 504332; further: on the % scale 0 is the no-effect control and ±100 the full control effect; nearly all actives have a fitted effect of over 75% in size
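Methyltransferase reactions run at room temperature for 2 h (20 nM enzyme, 500 nM biotin-H3K9 peptide, 20 uM SAM) after a 15 min compound preincubation; product detected by AlphaScreen beads and anti-H3K9me1 antibody.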
JMJD2A Tudor = blocks the human JMJD2A Tudor domain; AlphaScreen JMJD2A-Tudor / H3K4me3 peptide binding; Potency, µM (titrated, usually from 114 µM), for the others: at the top dose activity change, negative = inhibition, usual class: inhibitors; 390,000 compounds, 4.4% hits; O75164; further: on the % scale 0 is the no-effect control and ±100 the full control effect; nearly all actives have a fitted effect of over 50% in size
BAZ2B block = blocks human BAZ2B | Q9UIF8 | Potency, µM (highest dose often 114 µM), inactives show top-dose activity change, negative = inhibition, actives largely listed as inhibitors | AID 504333 | 360,000 compounds, 4.4% hits | AlphaScreen BAZ2B-H3K14Ac peptide displacement; further: on the % scale 0 is the no-effect control and ±100 the full control effect; nearly all actives have a fitted effect of over 60% in size
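Inhibition is scored as reduced AlphaScreen emission. The BAZ2B/b-H3(5-23)K14Ac complex (50 nM each) in PBS pH 7.4, 0.01% Tween-20 meets compound (up to 110 uM) for 30 min at RT before bead addition.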
PLK1 PBD inh = inhibitors of human PLK1 polo-box domain binding; Plk1 PBD binding of FITC phosphopeptide, fluorescence polarization; Potency, µM, inactives show max response, negative = inhibition, actives largely listed as inhibitors; 360,000 compounds, 2.8% hits; AID 720504; further: series mostly up to about 57 µM; on the % scale 0 is the no-effect control and ±100 the full control effect; nearly all actives have a fitted effect of over 65% in size
Starred values were filed as active, the others as inactive; i = inactive; ? = inconclusive; . = no result shown; ! = a repeat was not active; [ ] = remark or other dose. In the library only some 9% were active in any assay of this set; here they are far more common. The call rests on the fitted dose curve; in most records, active means well fitted curve in the direction sought with a large enough effect; inconclusive means small, poorly fitted or top-dose-only effect, or another doubt; inactive means no such curve, though single readings can be large; an effect the other way counts as inactive or inconclusive. Potency means the concentration at half of the fitted maximal effect.

SMILES | HP1b binding inh | 12-LOX inh | G9a block | JMJD2A Tudor | BAZ2B block | PLK1 PBD inh
Nc1c(C(=O)OCC(=O)Nc2cccc([N+](=O)[O-])c2)[nH]c(=O)[nH]c1=O | 13% | . | . | 79µM* | . | -14%
Cc1cc(C)nc(/N=C2\NC(=O)CC(C(=O)O)N2c2ccc(C)c(C)c2)n1 (configuration not stated) | -2% | -10% | -38% | 13µM* | -10% | 24µM*
COc1cc(/C=C/CNC[C@H]2O[C@@H](n3ccc(N)nc3=O)[C@H](O)[C@@H]2O)ccc1O | . | -2% | . | . | . | -20%
S=C(Nc1ccc(Oc2ccccc2)cc1)NC1CCCCC1 | 16% | ? | -4%[59 µM] | -16% | -7% | 1%
CCCCCNc1nc2c(-c3ccccc3)nnn2c2ccccc12 | 37% | 0% | 11%[59 µM] | -10% | -2% | .
CCOC(=O)c1cccc(NS(=O)(=O)Cc2ccccc2)c1 | 50% | ? | 22% | 2% | 20% | 0%
COc1ccc(/C=C(/CC(=O)O)c2nc3ccccc3s2)cc1 | . | 2.2µM* | . | . | . | .
Cc1cc(C(=O)COC(=O)c2ccc([N+](=O)[O-])o2)c(C)n1CC1CCCO1 (configuration not stated) | 10% | 4% | 45µM* | -27% | ? | -7%
COc1cc(-n2c(-c3ccccc3)n[nH]c2=S)c(OC)cc1Cl | 33% | 28µM* | . | -18% | ? | -5%
CCN(CC)c1ccc(NC(=O)c2cc(C)nc3c2c(C)nn3-c2cccc(F)c2)c(C)c1 | 8% | 1% | -30%[59 µM] | -12% | 4%[57.1 µM] | .
S=c1sc2c(s1)SC1c3ccccc3CC1S2 (configuration not stated) | . | 16µM* | . | . | . | .
Cc1cccc(NS(=O)(=O)c2ccc(-c3cnc(C4CC4)o3)cc2)c1C | 16% | -19% | ? | -29% | ? | -10%
COCCNC(=O)C1(C)Cc2c(-c3ccc(NC(C)=O)cc3)ccnc2O1 (configuration not stated) | . | 0% | . | . | . | -5%
O=C(N/N=C/c1ccc(O)c(O)c1)c1cccc(S(=O)(=O)N2CCCCC2)c1 | 5% | ? | 50µM* | ? | ? | -14%
CCN1CCN(CCNC(=O)c2ccc(-c3nc(CS(=O)(=O)c4ccccc4)c(C)o3)cc2)CC1 | . | -25% | . | . | . | .
O=C(O)CCSc1ncnc2sc(-c3ccccc3)cc12 | 33% | -1% | . | -19% | -14% | 17µM*
Cc1ccc(NS(=O)(=O)c2ccc3[nH]c(=O)oc3c2)c(C)c1 | 4% | 50µM*! | 6% | ? | -17% | 30µM*
COc1ccc(N2Cc3ccccc3C2=NC(=O)c2cncc(Br)c2)cc1 | 11% | -13% | 32µM* | ? | -30% | -10%
Cc1cc(NC(=O)CSc2nc3c(c(-c4cccnc4)c2C#N)CCC3)no1 | 22% | ? | 18%[59 µM] | ? | 79µM* | -6%
COc1cccc(C2/C(=C(/O)c3ccc4c(c3)CC(C)O4)C(=O)C(=O)N2CCCn2ccnc2)c1 (configuration not stated) | 1% | 1% | 50µM* | -17% | -27%[57.1 µM] | -10%
CCc1ccc(C(=O)c2cnc3ccc(OC)cc3c2N2CCOCC2)cc1 | . | 28µM* | . | . | . | .
Cc1ccc(CNC(=O)N2CCCC3(CCC(=O)N(CC4CC4)C3)C2)cc1 (configuration not stated) | . | 41% | . | . | . | .
CC(=O)NC1=NN(C(C)=O)C2(S1)C(=O)N(C(C)C)c1ccc(C)cc12 (configuration not stated) | 3% | 22% | 50µM* | 1% | 1% | -7%
CC1Cc2ccccc2N1S(=O)(=O)c1ccccc1F (configuration not stated) | . | -8% | . | . | . | .
COCc1cn([C@H]2CO[C@H]3[C@@H]2OC[C@@H]3NC(=O)Nc2cccc(C#N)c2)nn1 | . | 56%[176 µM] | . | . | . | .
SMILES | HP1b binding inh | 12-LOX inh | G9a block | JMJD2A Tudor | BAZ2B block | PLK1 PBD inh
CC1CN(Cc2csc(-c3ccc(Cl)cc3)n2)CC(C)O1 (configuration not stated) | ? | -20% | 40µM* | 10µM* | 50µM* | -5%
COc1ccc(NC(=S)Nc2ccc3nsnc3c2)cc1 | ? | 7.9µM* | 2µM* | ? | -36% | 13µM*
CCOC(=O)c1cc(-c2ccc(OC)cc2)nc2c1c(C)nn2CCC(N)=S | ? | 40µM* | -49% | -30% | -23% | ?
CC(=O)Nc1ccc(C(=O)CCl)cc1 | 65% | -14% | -1%[0.501 µM] | -32% | ? | 5.3µM*
CCN(CC)c1ccc(/C=N/N2CCN(Cc3ccccc3Cl)CC2)c(O)c1 | ? | 5% | 11µM* | 32µM* | 10µM* | -3%
O=C(CCc1cccnc1)Nc1cnc2ccccc2c1 | . | -20% | . | . | . | .
C/C(=N\NC(=S)Nc1ccccc1C)c1ccc(O)cc1 | ? | . | 35µM* | ? | ? | 11µM*
C=CCNC(=S)Nc1cccc2ccccc12 | 17% | -3% | 45µM* | -9% | -18% | -5%
Cc1cccc(C(=O)Nc2ccccc2N2CCOCC2)c1 | . | 0% | . | . | . | .
CCCCn1cnc2c(sc3nc4c(cc32)CSC(C)(C)C4)c1=O | 40% | 5% | 3%[59 µM] | -16% | 1% | -6%
CC1(C)CC(=O)C(C2C3=C(CC(C)(C)CC3=O)Oc3ccccc32)=C(O)C1 (configuration not stated) | 52% | ? | 71µM* | -7% | 16% | -4%
O=C(N[C@@H]1C[C@H](Cn2cc(-c3cccnc3)nn2)[C@@H](O)[C@H]1O)C1CCCC1 | . | 80% | . | . | . | .
CN1C(C(=O)Nc2ccccn2)=C(O)c2sc(Cl)cc2S1(=O)=O | 59% | -12% | ? | -4% | -17% | -12%
O=C(CSc1nnnn1C1CCCCC1)Nc1ccccc1F | 49% | -8% | . | -3% | -28% | -2%
O=C1NN(c2ccccc2)C(=O)/C1=C/c1cccs1 | . | -26% | -11%[59 µM] | . | ? | .
O=C1CS/C(=N\NC(=O)c2ccccc2)N1 | 31% | 16% | 2.5µM* | ? | -36% | -12%
COc1cc(OC)c(OC)cc1/C=N/NC(=O)c1cc(-c2cccn2C)n[nH]1 | 28% | 0% | -43%[59 µM] | 15% | -28% | -3%
CCCn1c(/N=C/c2c[nH]c3ccccc23)nc2ccccc21 | -32% | -10% | 9%[12.7 µM] | 63µM* | ? | -9%
O=C(NC(=S)NN1CCCCC1c1cccnc1)c1ccc(Cl)cc1Cl (configuration not stated) | 23% | 46% | 71µM* | -24% | -4% | -14%
CCN1CCN(c2ccc(S(=O)(=O)N3CCCCC3)cc2NC(=O)Cc2ccc(Cl)c(Cl)c2)CC1 | -9% | . | 40µM* | ? | ? | -2%
